# This is a sample that favours compounds with a hit; in the whole collection about 3.2% have one here.
# TMEM16A inh: blocks the mouse calcium-activated chloride channel TMEM16A. Q8BHY3. HEK293 TMEM16A/YFP iodide influx fluorescence, ionomycin. normalized B-score (activity score, 25-100; higher = stronger inhibition) at 10 µM. hit rate 1.2% among 310,000. AID 588511;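 active means ratio plate-corrected score three or more library SD toward inhibition, starting fluorescence score within five deviations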;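 further: score derived from kinetic fluorescence span divided by baseline fluorescence per well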
# PHOSPHO1 inh: inhibitors of human PHOSPHO1 phosphatase; Q8TCT1; recombinant PHOSPHO1, absorbance phosphatase assay; inhibition, % at 13.3 µM; hit rate 1.1% among 290,000; AID 1565; in the data active means inhibition above about 60%
# Target sequence (Q8TCT1 whole entry, looked up): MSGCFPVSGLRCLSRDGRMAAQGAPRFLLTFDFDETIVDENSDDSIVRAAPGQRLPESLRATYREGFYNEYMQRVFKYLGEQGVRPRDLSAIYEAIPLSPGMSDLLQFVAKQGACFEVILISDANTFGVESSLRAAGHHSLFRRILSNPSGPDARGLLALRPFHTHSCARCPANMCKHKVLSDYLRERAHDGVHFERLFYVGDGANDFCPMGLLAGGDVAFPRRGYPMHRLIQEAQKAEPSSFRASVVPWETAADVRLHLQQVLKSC
# ANO1 activ: activates or potentiates the mouse TMEM16A chloride channel | Q8BHY3 | HEK293 TMEM16A/YFP-H148Q/I152L, iodide quench fluorescence; active compounds read low | B-score at 10 µM | hit rate 0.3% among 340,000 | AID 623877;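 active means fluorescence-ratio B-score plate-corrected deviation score at least 3 library SD below zero, with starting fluorescence score within 5 deviations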;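 further: channel opened by trigger with iodide after compound preincubation; score built on the fluorescence ratio of max minus min over baseline; more negative score means more quench and so TMEM16A activation or potentiation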
# HDAC3 inhib: blocks human histone deacetylase 3; O15379; recombinant HDAC3, fluorogenic peptide/trypsin coupled, fluorescence; inhibition, % at 8.3 µM; hit rate 0.15% among 320,000; AID 2718; in the data active means inhibition above about 26%, passing the limit was not always enough
# CHT inh: human CHT choline transport inhibition. Q9GZV3. CHT-expressing cells, membrane potential dye, choline response; active compounds read low. B-score at 10 µM. hit rate 0.86% among 310,000;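 active means B-score over 3 SD under the library average, and starting fluorescence ratio not unusually high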;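 further: choline stimulus applied at its EC90 after an EC20 pre-addition; B-score computed on integrated fluorescence ratio after choline addition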
# CHT PAM: allosterically activates the human high affinity choline transporter; CHT-expressing cells, membrane potential dye, choline EC20; active compounds read high; LV-AA mutant CHT in HEK293 cells; B-score at 10 µM; hit rate 0.49% among 310,000; AID 488977;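 active means initial fluorescence not abnormally high and integrated response B-score, plate-corrected, over 3 SD above library mean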
# CHT activ conf: confirmation of human choline transporter (CHT) activators; shares compounds with CHT PAM; CHT-expressing cells, membrane potential dye fluorescence (FDSS); % of choline EC20–EC90 response window; HEK293 expressing CHT LV-AA mutant; choline added at its EC20; activation, % at 10 µM; hit rate 91% among 2,500; AID 504833;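 active means primary screen active, with duplicate mean activation above negative control mean plus 3 SD, cut at about 11% in these data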
# HEK293 MP dye: CHT activator counter-screen hit in parental HEK293 cells; hit rate 62% among 2,500; shares compounds with CHT PAM; membrane potential dye fluorescence (FDSS); measured after EC20 choline addition; AID 623908; ratio readout change at 10 µM, hits read low;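 active means duplicate-averaged ratio beyond 3 SD from buffer wells, up or down, though filed actives are nearly all decreases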
# Starred values were filed as active, the others as inactive; i = inactive; x = no result shown.
SMILES,TMEM16A inh,PHOSPHO1 inh,ANO1 activ,HDAC3 inhib,CHT inh,CHT PAM,CHT activ conf,HEK293 MP dye
CN(C)C(=O)c1cn(-c2ccccc2)nc1-c1cccs1,i,8,i,4,i,i,x,x
CCOC(=O)C(Cc1ccccc1)NC(=O)CNC(C)=O (centres undefined),i,1,i,-5,i,i,x,x
COC(=O)C1=C(C)NC(=O)/C1=C\c1cc(C)n(-c2ccccc2C)c1C,i,2,i,2,i,i,x,x
COc1ccc(-n2c(-c3ccc(Br)cc3)c[n+]3c2CCc2ccccc2-3)cc1,i,-2,i,-1,i,i,91*,-29*
CCOc1cc(C(=O)Nc2cnccn2)cc(OCC)c1OCC,i,50,i,3,i,i,x,x
CC1(C)Cc2c(cnn2-c2ccc(F)cc2)C(NC(=O)c2ccco2)C1 (centres undefined),i,-4,i,-1,i,i,x,x
CCS(=O)(=O)N1CCC(C(=O)NCCCN2CCCCCC2)CC1,i,0,i,2,i,i,x,x
Cc1cc(NC(=O)c2cccs2)ncc1NC(=O)C(C)C,i,18,i,-1,i,i,x,x
COc1ccc(NC(=O)CSc2ccc(-c3cccnc3)nn2)c(OC)c1,i,14,i,-5,i,i,x,x
COC(=O)CCCC1=CC2=C(c3ccccc3)C(=O)C(C)(OC(=O)C3CCCC3)C(=O)C2=CN1C1CCCC1 (centres undefined),i,13,i,4,i,11*,36*,i
COCc1ccccc1Cn1cnc2c1c(=O)n(C)c(=O)n2C,i,13,i,-1,i,i,x,x
CN(c1ccc(OCc2nnc(-c3ccccc3)o2)cc1)S(=O)(=O)c1ccccc1,i,-40,i,7,i,i,27*,i
N#Cc1c(=O)c2nc(NCCCO)ncc2n2c(=O)c3ccccc3[nH]c12,i,-14,i,9,i,i,x,x
Cc1nnc(NCCc2ccccc2)c2ccccc12,i,4,i,14,i,7.2*,39*,-49*
O=C(NC1CCN(Cc2ccccc2)CC1)c1cc(-c2ccccn2)nc2ccccc12,i,-17,i,-5,i,7.8*,48*,-59*
O=C(COC(=O)c1ccccc1)NCc1ccco1,i,3,i,1,i,i,x,x
CCOC(=O)c1c(C)n(-c2ccc(C)cc2)c2ccc(O)c(CN(C)C)c12,i,12,i,7,i,8.8*,15*,i
Cc1nc(C(F)(F)F)c(C(=O)NC(=O)Nc2ccccc2)s1,i,0,i,-1,i,i,x,x
O=C(CC1C(=O)NCCN1Cc1ccc(Cl)c(F)c1)NCC1CCOCC1 (centres undefined),i,12,i,3,i,i,x,x
C=CCC(C#N)(c1ccc(OC)c(OC)c1)c1cnccn1 (centres undefined),i,x,i,-4,i,i,x,x
O=C(NC1CCSc2ccccc21)c1cc([N+](=O)[O-])ccc1N1CCOCC1 (centres undefined),i,x,i,3,i,6.4*,6,i
CCN(C(C)=O)N(CC)c1nc(Cl)nc(NC(C)C)n1,i,-10,i,1,i,i,x,x
CCOC(=O)c1ccc2ncc(C(=O)OCC)c(NCCN(C)C)c2c1,i,x,i,-1,i,i,36*,-36*
Cc1cccc(Cn2c(N3CCN(CCO)CC3)nc3c2c(=O)[nH]c(=O)n3C)c1,i,-6,i,-7,i,i,x,x
Cc1ccc2nc3sc(C(=O)N4CCCc5ccccc54)c(N)c3cc2c1,i,7,i,14,i,i,x,x
SMILES,TMEM16A inh,PHOSPHO1 inh,ANO1 activ,HDAC3 inhib,CHT inh,CHT PAM,CHT activ conf,HEK293 MP dye
CC(NC(=S)NC1CCCCC1)c1ccccc1 (centres undefined),i,25,i,-7,i,i,x,x
CN(C)CCNC(=O)c1cc2c(=O)n(C)c3ccccc3c2n1C,i,-15,i,-2,i,i,42*,-33*
CCN1CCC2(CC1)C(C#N)=C(N)Oc1c2sc2nc(C)cc(C)c12,i,-14,i,0,i,6.7*,39*,i
CC(=O)N=c1c(C#N)cc2c(=O)n3cccc(C)c3nc2n1Cc1ccco1,i,-32,i,-86,i,i,47*,-36*
NC(=O)CCCn1c(C(=O)c2ccc(Cl)cc2)c2ccc(C(F)(F)F)cc2[n+]1[O-],i,x,i,-2,i,i,x,x
CC(NC(=O)CN(C)Cc1ccc(Br)cc1)c1ccccc1 (centres undefined),i,20,i,6,i,8*,17*,i
NS(=O)(=O)c1ccc(NC=C2C(=O)OC3(CCCCC3)OC2=O)cc1,i,30,i,9,i,i,x,x
COc1ccc(OC)c(C(=O)COC(=O)C(CCSC)NC(=O)COc2ccccc2)c1 (centres undefined),i,x,i,5,i,i,26*,i
COc1ccc(C(=O)NCc2nnc(SCC(=O)c3ccccc3)n2C)cc1OC,i,x,i,x,i,i,x,x
O/N=C/c1ccc(-c2cc(Cl)ccc2Cl)o1,i,9,i,-2,i,i,x,x
CCC[n+]1c(C)sc2c3c(ccc21)CCCC3,i,-13,i,-1,i,11*,82*,-69*
Cc1[nH]n(C(N)=S)c(=O)c1N=Nc1ccc([N+](=O)[O-])cc1Cl,i,-3,i,1,i,i,x,x
O=S(=O)(NCc1c(Cl)cccc1Oc1ccccc1)c1ccc(F)cc1,i,42,i,x,i,i,1,i
COc1ccc(-c2cc(C(F)(F)F)nc(SCC(=O)Nc3cc(C)on3)n2)cc1OC,i,-5,i,0,i,i,x,x
Cc1cc(C)c(OCCCCN(C)Cc2ccccc2)c(C)c1,i,8,i,3,i,i,x,x
Cc1cc(C[n+]2ccccc2)c2nsnc2c1,i,-1,i,-13,i,10*,45*,-72*
CCn1cc(C(=O)OC)c(=O)c2ccc(C)nc21,i,-8,i,1,i,12*,79*,-75*
O=[N+]([O-])c1ccc(C[n+]2cc(-c3ccc(Cl)c(Cl)c3)n3c2CCCCC3)cc1,i,32,i,4,i,i,34*,-33*
